The target of assay [1] is Acetylcholinesterase (Homo sapiens) (UniProt P22303). As to the kind of experiment: Acetylcholinesterase (AChE) small molecule antagonists: colormetric cell-based qHTS assay (AID 1347395). Note: nearly all actives have a fitted effect of over 30% in size. Note: potency is the fitted concentration of half-maximal effect. In outline: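 Neuroblastoma line SH-SY5Y supplied the enzyme; cells were preincubated with compound for 30 min at 37 C and 5% CO2. Acetylthiocholine with DTNB was then added for 90 min at 37 C, and thiocholine was measured by colour.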

Assay [2] shares this target. The assay can be described thus: Acetylcholinesterase (AChE) small molecule antagonists: enzyme-based qHTS assay (AID 1347397). Note: nearly all actives have a fitted effect of over 55% in size. Note: potency is the fitted concentration of half-maximal effect. To be noted: Potency: AChE enzyme activity inhibition; outcome: AChE enzyme activity inhibition. The procedure, abridged: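 Human recombinant acetylcholinesterase; substrate acetylthiocholine; thiocholine quantified with DTNB (colorimetric). Compound preincubation 30 min RT; reaction 10 min RT.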
In general terms: In qHTS, concentration-response curves come from the screen itself.

Assay [3] shares this target. As to the kind of experiment: Acetylcholinesterase (AChE) small molecule antagonists: fluorescence cell-based qHTS assay (AID 1347398). Note: nearly all actives have a fitted effect of over 50% in size. Note: potency is the fitted concentration of half-maximal effect. To be noted: Potency: AChE activity; outcome: AChE activity. The procedure, abridged: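 Thiocholine generated from acetylthiocholine by SH-SY5Y cell AChE is detected with Thiolite Green (Ex/Em 490/520 nm) after 40 min at room temperature, following 30 min compound pretreatment at 37 C.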

The target is the same in assay [4]. As to the kind of experiment: Acetylcholinesterase (AChE) small molecule antagonists: enzyme-based qHTS assay with human liver microsomes (AID 1347399). Note: nearly all actives have a fitted effect of over 60% in size. Conditions: Potency: qHTS inhibition; outcome: qHTS inhibition. The procedure, abridged:
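Recombinant human AChE (50 mU/mL in the enzyme mix) and human liver microsomes (0.25 mg/mL final) were preincubated with compound and NADPH (0.25 mg/mL final) for 30 min at 37 C. Acetylthiocholine/DTNB was then added; thiocholine was read colorimetrically after 10 min at room temperature.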

Several values for one entry are separate records, joined by “and”; a condition that tells them apart may be missing. Equal values may be shown once. Inconclusive results are not listed. Where a structure was tested more than once in an assay, its records may differ in their call. Activity calls are given as the source filed them. Calls come from the whole dose curve.

Among the data in PubChem BioAssay (Tox21) are Potency, activity, negative = inhibition and activity change, negative = inhibition values, retold here.
% is set by controls: 0 for no effect and ±100 for the full control effect.

Sequence of Acetylcholinesterase (Homo sapiens) (P22303 whole entry, looked up): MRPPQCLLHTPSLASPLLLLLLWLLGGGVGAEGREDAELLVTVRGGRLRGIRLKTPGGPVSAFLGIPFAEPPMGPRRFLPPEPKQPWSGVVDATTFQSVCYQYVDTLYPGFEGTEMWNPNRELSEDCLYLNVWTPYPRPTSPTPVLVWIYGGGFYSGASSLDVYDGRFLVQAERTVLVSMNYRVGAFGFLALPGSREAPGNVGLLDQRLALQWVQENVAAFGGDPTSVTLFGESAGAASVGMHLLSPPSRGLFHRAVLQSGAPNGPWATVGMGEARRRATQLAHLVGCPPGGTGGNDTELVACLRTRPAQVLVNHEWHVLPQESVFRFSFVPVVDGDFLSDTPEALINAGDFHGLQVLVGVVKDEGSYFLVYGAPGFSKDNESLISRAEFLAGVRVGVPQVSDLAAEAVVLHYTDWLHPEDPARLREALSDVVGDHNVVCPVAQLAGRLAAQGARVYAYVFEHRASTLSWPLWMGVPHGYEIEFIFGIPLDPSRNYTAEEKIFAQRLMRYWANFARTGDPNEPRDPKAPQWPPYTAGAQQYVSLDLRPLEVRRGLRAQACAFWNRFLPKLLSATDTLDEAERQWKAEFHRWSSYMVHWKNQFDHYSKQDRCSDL

Turning to `CCOC(=O)O[C@]1(C(=O)OCCl)CC[C@H]2[C@@H]3CCC4=CC(=O)C=C[C@]4(C)[C@H]3[C@@H](O)C[C@@]21C`, the Potency result in assay [1], in assay [2], in assay [3] and in assay [4] was “inactive” in each case.
With `CCCc1ncc(C(=O)O)s1`, the Potency entry in assay [1], in assay [2], in assay [3] and in assay [4] was “inactive” in each case.
As to `CC(CN(CCN(CC(C)OCCO)CC(C)OCCO)CC(C)OCCO)OCCO` (stereo not given), the Potency result in assay [1], in assay [2], in assay [3] and in assay [4] was “inactive” in each case.
Consider `Nc1ccc(N)c(Cl)c1`, for which the Potency in assay [1] was 8.92 µM (active) and 22.4 µM (active); in assay [2] it was 8.92 µM (active) and 8.94 µM (active); in assay [3] it was 5.63 µM (active) and 10 µM (active). Also, the Potency entry in assay [4] was “inactive”.
With `COc1nccnc1NS(=O)(=O)c1ccc(N)cc1`, the Potency result in assay [1], in assay [2], in assay [3] and in assay [4] was “inactive” each time.
As for `O=C(O)c1ccccc1S`, the Potency result in assay [1], in assay [2], in assay [3] and in assay [4] was “inactive” in each case.
For `CC(C)CC(C)(C)C`, the Potency result in assay [1], in assay [2], in assay [3] and in assay [4] was “inactive” in each case.
On to `CS(=O)(=O)c1ccc([C@@H](O)[C@@H](CO)NC(=O)C(Cl)Cl)cc1`, for which the Potency result in assay [1], in assay [2], in assay [3] and in assay [4] was “inactive” each time.
As to `Cc1cc2nc(N)sc2cc1C`, the Potency entry in assay [1], in assay [2], in assay [3] and in assay [4] was “inactive” each time.
On to `C/C(=C(\CCOP(=O)(O)O)SC(=O)c1ccccc1)N(C=O)Cc1cnc(C)nc1N`, for which the activity, negative = inhibition in assay [1] is -0.469% [at 10.5 µM] (inactive). For the same compound, the activity change, negative = inhibition in assay [2] is 0.584% [at 10.5 µM] (inactive); in assay [3], 5.35% [at 10.5 µM] (inactive); in assay [4], -1.26% [at 10.5 µM] (inactive).
As for `CCCCCCC(=O)O`, the Potency entry in assay [1], in assay [2], in assay [3] and in assay [4] was “inactive” in each case.
For `CC(=O)OC1CCC(C(C)(C)C)CC1` (stereo not given), the Potency entry in assay [1], in assay [2], in assay [3] and in assay [4] was “inactive” throughout.
In the case of `CO[C@@H]1[C@@H](OC(N)=O)[C@@H](O)[C@H](Oc2ccc3c(O)c(NC(=O)c4ccc(O)c(CC=C(C)C)c4)c(=O)oc3c2C)OC1(C)C`, the Potency entry in assay [1], in assay [2], in assay [3] and in assay [4] was “inactive” each time.
For `CCn1cc(C(=O)O)c(=O)c2cc(F)c(N3CCNC(C)C3)c(F)c21` (stereo not given), the Potency result in assay [1], in assay [2], in assay [3] and in assay [4] was “inactive” in each case.
As to `NC(N)=NC(=O)c1nc(Cl)c(N)nc1N`, the Potency is 35.8 µM (active) and 32.9 µM (active) and 27.5 µM (active) in assay [1]; 12.7 µM (active) and 32.9 µM (active) in assay [3]. Moreover, the Potency result in assay [2] and in assay [4] was “inactive” in each case.
In the case of `Cc1noc(NS(=O)(=O)c2ccc(N)cc2)c1C`, the Potency result in assay [1], in assay [2], in assay [3] and in assay [4] was “inactive” throughout.
With `COC(=O)CCCC(=O)OC`, the Potency result in assay [1], in assay [2], in assay [3] and in assay [4] was “inactive” each time.
For `O=C(O)CCCC(=O)O`, the Potency in assay [1] was 6.21 µM (active) and inactive. Moreover, the Potency entry in assay [2], in assay [3] and in assay [4] was “inactive” each time.
Turning to `CCCCCCCC(=O)OCC(O)CO` (stereo not given), the Potency result in assay [1], in assay [2], in assay [3] and in assay [4] was “inactive” in each case.
For `CC(=O)CC(C)(C)C1CCCCC1`, the Potency entry in assay [1], in assay [2], in assay [3] and in assay [4] was “inactive” each time.
Turning to `Cc1c(N(C)C)c(=O)n(-c2ccccc2)n1C`, the Potency entry in assay [1], in assay [2], in assay [3] and in assay [4] was “inactive” in each case.
Regarding `CC(C)(C)C(=O)CCc1ccc(Cl)cc1`, the Potency result in assay [1], in assay [2], in assay [3] and in assay [4] was “inactive” each time.
For the compound `O=C(O)CCCC[P+](c1ccccc1)(c1ccccc1)c1ccccc1`, the Potency entry in assay [1], in assay [2], in assay [3] and in assay [4] was “inactive” each time.
`O=C(O)C(S)C(S)C(=O)O` (stereo not given): the Potency result in assay [1], in assay [2], in assay [3] and in assay [4] was “inactive” throughout.
For `CCO/C=C1\N=C(c2ccccc2)OC1=O`, the Potency entry in assay [1], in assay [2], in assay [3] and in assay [4] was “inactive” each time.
For `CNCC[C@@H](Oc1ccccc1C)c1ccccc1`, the Potency result in assay [1], in assay [2], in assay [3] and in assay [4] was “inactive” throughout.
In the case of `CC(CN(C)C)C(C)(O)Cc1ccc(Cl)cc1` (stereo not given), the Potency result in assay [1], in assay [2], in assay [3] and in assay [4] was “inactive” throughout.
For the compound `CN(C)Cc1cc(CN(C)C)c(O)c(CN(C)C)c1`, the Potency entry in assay [1], in assay [2], in assay [3] and in assay [4] was “inactive” throughout.
For the compound `CCCCCCCCCCCCCO`, the Potency entry in assay [1], in assay [2], in assay [3] and in assay [4] was “inactive” each time.
Regarding `CCCCCCCCCCCCCCCO`, the Potency result in assay [1], in assay [2], in assay [3] and in assay [4] was “inactive” each time.
As for `Cc1ccc(-n2nc(C(C)(C)C)cc2NC(=O)Nc2ccc(OCCN3CCOCC3)c3ccccc23)cc1`, the Potency entry in assay [1], in assay [2], in assay [3] and in assay [4] was “inactive” throughout.
Consider `Nc1cccc(N)n1`, for which the Potency entry in assay [1], in assay [2], in assay [3] and in assay [4] was “inactive” in each case.
Consider `C=C(C)C(=O)O[C@H]1C[C@@H]2CC[C@@]1(C)C2(C)C`, for which the Potency entry in assay [1], in assay [2], in assay [3] and in assay [4] was “inactive” throughout.
In the case of `O=C(Oc1ccccc1)c1ccc2ccccc2c1O`, the Potency entry in assay [1], in assay [2], in assay [3] and in assay [4] was “inactive” in each case.
As for `N[C@@H](CCC(=O)Nc1ccc([N+](=O)[O-])cc1)C(=O)O`, the Potency result in assay [1], in assay [2], in assay [3] and in assay [4] was “inactive” throughout.
Turning to `NC(=O)OCC(COC(N)=O)c1ccccc1`, the Potency entry in assay [1], in assay [2], in assay [3] and in assay [4] was “inactive” in each case.
As for `Oc1cc2ccccc2cc1O`, the Potency result in assay [1], in assay [2], in assay [3] and in assay [4] was “inactive” throughout.
With `O=C(O)c1cc(C(=O)O)cc([N+](=O)[O-])c1`, the Potency entry in assay [1], in assay [2], in assay [3] and in assay [4] was “inactive” in each case.
For the compound `CCc1cc2cc(OC)c(OC)cc2c(Cc2ccccc2)n1`, the Potency entry in assay [1], in assay [2], in assay [3] and in assay [4] was “inactive” in each case.
As for `O=C1c2ccccc2C(=O)C1c1ccc(Br)cc1`, the Potency entry in assay [1], in assay [2], in assay [3] and in assay [4] was “inactive” throughout.
On to `O=Cc1ccccc1C=O`, for which the Potency result in assay [1], in assay [2], in assay [3] and in assay [4] was “inactive” in each case.
`C=C(C)C(=O)OCCOC1CC2CC1C1C=CCC21` (stereo not given): the Potency entry in assay [1], in assay [2], in assay [3] and in assay [4] was “inactive” throughout.
Regarding `c1ccc(CCCc2ccncc2)cc1`, the Potency result in assay [1], in assay [2], in assay [3] and in assay [4] was “inactive” each time.
Take `CCN(Cc1ccccc1)c1ccccc1`: the Potency entry in assay [1], in assay [2], in assay [3] and in assay [4] was “inactive” throughout.
As to `CC(=O)N(CC(O)CO)c1c(I)c(C(=O)NCCO)c(I)c(C(=O)NCC(O)CO)c1I` (stereo not given), the Potency entry in assay [1], in assay [2], in assay [3] and in assay [4] was “inactive” each time.
Regarding `c1ccc2c(c1)ccc1ccccc12`, the Potency entry in assay [1], in assay [2], in assay [3] and in assay [4] was “inactive” throughout.
Consider `CC(=O)CC(=O)N(C)C`, for which the Potency result in assay [1], in assay [2], in assay [3] and in assay [4] was “inactive” each time.
Turning to `COc1ccc(-n2nc(CCC(=O)N(C)O)cc2-c2ccc(Cl)cc2)cc1`, the Potency entry in assay [1], in assay [2], in assay [3] and in assay [4] was “inactive” each time.
On to `CCCCCCCC(=O)OCC(COC(=O)CCCCCCC)OC(=O)CCCCCCC`, for which the Potency result in assay [1], in assay [2], in assay [3] and in assay [4] was “inactive” throughout.
For the compound `Cc1ccc(O)c2ncccc12`, the Potency entry in assay [1], in assay [2], in assay [3] and in assay [4] was “inactive” each time.
As to `Cc1cc(C)cc(O)c1`, the Potency entry in assay [1], in assay [2], in assay [3] and in assay [4] was “inactive” each time.
For `CCC(=O)Nc1cccc(N)c1`, the Potency entry in assay [1], in assay [2], in assay [3] and in assay [4] was “inactive” each time.
For the compound `COC(=O)[C@@H]1CC2=CC(=O)CC[C@]2(C)[C@@]23O[C@@H]2C[C@@]2(C)[C@@H](CC[C@@]24CCC(=O)O4)[C@H]13`, the Potency entry in assay [1], in assay [2], in assay [3] and in assay [4] was “inactive” each time.
For `CCCCOC(=O)C(C)Oc1ccc(Oc2ccc(C(F)(F)F)cn2)cc1` (stereo not given), the Potency entry in assay [1], in assay [2], in assay [3] and in assay [4] was “inactive” throughout.
For the compound `CC(C)(N=C=O)c1cccc(C(C)(C)N=C=O)c1`, the Potency entry in assay [1], in assay [2], in assay [3] and in assay [4] was “inactive” in each case.
For the compound `Cc1ccc(O)c(C(C)(C)C)c1`, the Potency result in assay [1], in assay [2], in assay [3] and in assay [4] was “inactive” each time.
In the case of `O=C(O)c1cccc(C[C@@H]2COc3ccc(OCc4nc5cc(F)ccc5s4)cc3[C@@H]2O)c1`, the Potency entry in assay [1], in assay [2], in assay [3] and in assay [4] was “inactive” throughout.
Take `O=C(Cl)c1ccc(Cl)cc1Cl`: the Potency result in assay [1], in assay [2], in assay [3] and in assay [4] was “inactive” each time.
For `Nc1ccc(N)c2c1C(=O)c1ccccc1C2=O`, the Potency entry in assay [1], in assay [2], in assay [3] and in assay [4] was “inactive” throughout.
For the compound `CCC(=O)CC(C)CC` (stereo not given), the activity, negative = inhibition in assay [1] is -0.199% [at 0.435 µM] (inactive). The figures for the activity change, negative = inhibition in assay [2], in assay [3] and in assay [4] were 1.36% [at 0.435 µM] (inactive), 1.06% [at 0.439 µM] (inactive) and 0% [at 0.435 µM] (inactive), respectively.
